Reference: PubChem BioAssay (NCATS)
Results filed as inconclusive are left out. The source made the active and inactive calls. The call rests on the fitted dose curve; in most records, active means well fitted inhibition curve with a large enough effect in the signal ratio, with a control signal flat (not every such curve was filed as active); inconclusive means small, poorly fitted or top-dose-only effect, or effect the other way, or a change in a side signal; inactive means flat fitted curve, though single readings scatter; the % refers to the signal ratio.

Target: Peroxisome proliferator-activated receptor gamma (Homo sapiens) (UniProt P37231)
Assay: qHTS assay for small molecule antagonists of peroxisome proliferator-activated receptor gamma signaling (AID 588537);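 further: reporter cells co-stimulated with 50 nM rosiglitazone agonist during compound treatment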
Settings: HEK293 PPARg-UAS-bla, beta-lactamase ratio, antagonist mode; series mostly up to 76.8 µM
From the text: NIH Chemical Genomics Center [NCGC]
U.S. Environmental Protection Agency [EPA]
National Institutes of Environmental Health Sciences [NIEHS]
National Toxicology Program [NTP]
The Peroxisome proliferator-activated receptors (PPARs) are lipid-activated transcription factors of the nuclear receptor superfamily with three distinct subtypes namely PPAR alpha, PPAR delta (also called PPAR beta) and PPAR gamma. All these subtypes heterodimerizes with Retinoid X receptor (RXR) and these heterodimers regulate transcription of various genes. PPAR-gamma (glitazone receptor) ligands have been used in the treatment of type 2 diabetes and dyslipidaemia. It is involved in the regulation of glucose and lipid metabolism. PPAR-gamma activates certain genes like Paraoxonase 1 which is responsible for hydrolyzing organophosphates. PPAR-gamma ligands may also be therapeutically important in the treatment of coronary artery disease, obesity and cancer and atherosclerosis.
NCGC Assay Protocol Summary
Using a beta-lactamase reporter-gene under control of Peroxisome Proliferator-Activated-gamma (PPAR-gamma) response element, a cell-based assay [GeneBLAzer PPAR-gamma-UAS-bla assay developed by Invitrogen] was used to measure PPAR-gamma ligands signaling. GeneBLAzer PPAR-gamma-UAS-bla-HEK293 cells were used with assay medium containing 1% charcoal/dextran treated FBS. The assay was performed in clear bottom black Greiner 1536-well plates. Library compounds were measured for their ability to inhibit the reporter gene activity. Compounds were screened in a titration series in 1536-well format. The fluorescence intensity (405 nm excitation, 460/530 nm emission) was measured using an EnVision plate reader. Data was normalized relative to Rosiglitazone control (50 nM, 100%), and DMSO only wells (basal, 0%). Concentration-response titration points for each compound were fitted to the Hill equation yielding concentrations of half-maximal inhibition (IC50) and maximal response (efficacy) values.
qHTS protocol for PPAR-gamma beta-lactamase assay in antagonist mode
[Step] [Parameter] [Value] [Description]
1. Reagent; 5 uL; 3000 cells/well
2. Incubation; 37 C for 6-6.5 hrs
4. Controls (GW9662, PPAR-gamma antagonist); 23 nL,
5. Agonist (Stimulator); 1uL; Rosiglitazone at 50 nM (final) concentration
6. Incubation; 37 C for 16 hrs
7. Detection reagent; 1 uL of CCF4-dye
8. Incubation; RT for 2 hrs
9. Detection; Fluorescence; Envision plate reader

Peroxisome proliferator-activated receptor gamma (Homo sapiens), sequence (P37231 whole entry, looked up): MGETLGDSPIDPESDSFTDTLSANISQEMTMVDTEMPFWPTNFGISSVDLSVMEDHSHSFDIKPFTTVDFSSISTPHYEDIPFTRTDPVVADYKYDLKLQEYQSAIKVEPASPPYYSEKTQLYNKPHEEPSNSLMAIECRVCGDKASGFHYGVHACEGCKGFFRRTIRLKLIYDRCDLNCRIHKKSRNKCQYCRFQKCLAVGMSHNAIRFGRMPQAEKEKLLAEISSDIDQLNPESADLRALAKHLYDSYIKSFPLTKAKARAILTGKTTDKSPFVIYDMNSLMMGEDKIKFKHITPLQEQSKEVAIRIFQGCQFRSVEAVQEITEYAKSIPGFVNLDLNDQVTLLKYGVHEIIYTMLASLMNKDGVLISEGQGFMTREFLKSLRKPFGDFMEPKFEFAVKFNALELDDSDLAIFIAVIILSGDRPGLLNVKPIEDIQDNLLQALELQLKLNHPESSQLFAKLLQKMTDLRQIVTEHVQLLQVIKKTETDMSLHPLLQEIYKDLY

SMILES	outcome
Nc1cccc(N)c1	inactive
CCOCCOCC	inactive
CC=C(Cl)Cl	inactive
CCCC(C)CO (stereo not given)	inactive
O=C(O)c1ccccc1[N+](=O)[O-]	inactive
O=C(O[C@@H](C(=O)O)[C@@H](OC(=O)c1ccccc1)C(=O)O)c1ccccc1	inactive
O=C(O)c1c(Cl)cccc1Cl	inactive
O=P(O)(OCc1ccccc1)OCc1ccccc1	inactive
CC(=O)OCCC(C)C	inactive
O=[N+]([O-])c1cc(C(F)(F)F)ccc1Cl	inactive
CC(O)CC(C)O (stereo not given)	inactive
CC(=O)OC(C)=O	inactive
O=C1CCCCC1	inactive
O=[N+]([O-])c1ccc(CCO)cc1	inactive
C=Cc1ccccc1C=C	inactive
CCC(C)(C)OC	inactive
O=C1OC(=O)c2c(Br)c(Br)c(Br)c(Br)c21	inactive
CCOC(C)(C)C	inactive
CCCCCCCCC	inactive
O=Cc1ccccc1Cl	inactive

SMILES	outcome
CC(C)C(C)C	inactive
ON=C1CCCCC1	inactive
Nc1cccc2c(=O)[nH][nH]c(=O)c12	inactive
CCCCN(CCO)CCCC	inactive
CC1CCC2CC1C2(C)C (stereo not given)	inactive
c1ccc2[nH]cnc2c1	inactive
C1COC1	inactive
O=[N+]([O-])c1ccc(Cl)cc1Cl	inactive
Cc1ccc2oc(=O)ccc2c1	inactive
COC(=O)CS	inactive
CCC(C)(C)C(=O)O	inactive
C=CCCCCCC	inactive
BrC/C=C/CBr	inactive
CC(=O)Nc1ccc(N)cc1	inactive
CCCCC(CC)C(=O)O (stereo not given)	inactive
C/C(C=O)=C/c1ccccc1	inactive
Cc1ccc(C)c([N+](=O)[O-])c1	inactive
C=C(C)C(=O)OC	inactive
NC(N)=S	inactive
CCN(Cc1ccccc1)c1ccccc1	inactive
